According to the supplement of paper PMC7724964:

Assays:
Test in all cases: phage ELISA signal ratio (GST-PRM binding over GST background); higher = stronger binding of peptide-phage to the PRM
[1] = target: T1, ARID4A 568-634 Tudor-knot (domain begin residue: 568, domain end residue: 634), P29374
T1 chain: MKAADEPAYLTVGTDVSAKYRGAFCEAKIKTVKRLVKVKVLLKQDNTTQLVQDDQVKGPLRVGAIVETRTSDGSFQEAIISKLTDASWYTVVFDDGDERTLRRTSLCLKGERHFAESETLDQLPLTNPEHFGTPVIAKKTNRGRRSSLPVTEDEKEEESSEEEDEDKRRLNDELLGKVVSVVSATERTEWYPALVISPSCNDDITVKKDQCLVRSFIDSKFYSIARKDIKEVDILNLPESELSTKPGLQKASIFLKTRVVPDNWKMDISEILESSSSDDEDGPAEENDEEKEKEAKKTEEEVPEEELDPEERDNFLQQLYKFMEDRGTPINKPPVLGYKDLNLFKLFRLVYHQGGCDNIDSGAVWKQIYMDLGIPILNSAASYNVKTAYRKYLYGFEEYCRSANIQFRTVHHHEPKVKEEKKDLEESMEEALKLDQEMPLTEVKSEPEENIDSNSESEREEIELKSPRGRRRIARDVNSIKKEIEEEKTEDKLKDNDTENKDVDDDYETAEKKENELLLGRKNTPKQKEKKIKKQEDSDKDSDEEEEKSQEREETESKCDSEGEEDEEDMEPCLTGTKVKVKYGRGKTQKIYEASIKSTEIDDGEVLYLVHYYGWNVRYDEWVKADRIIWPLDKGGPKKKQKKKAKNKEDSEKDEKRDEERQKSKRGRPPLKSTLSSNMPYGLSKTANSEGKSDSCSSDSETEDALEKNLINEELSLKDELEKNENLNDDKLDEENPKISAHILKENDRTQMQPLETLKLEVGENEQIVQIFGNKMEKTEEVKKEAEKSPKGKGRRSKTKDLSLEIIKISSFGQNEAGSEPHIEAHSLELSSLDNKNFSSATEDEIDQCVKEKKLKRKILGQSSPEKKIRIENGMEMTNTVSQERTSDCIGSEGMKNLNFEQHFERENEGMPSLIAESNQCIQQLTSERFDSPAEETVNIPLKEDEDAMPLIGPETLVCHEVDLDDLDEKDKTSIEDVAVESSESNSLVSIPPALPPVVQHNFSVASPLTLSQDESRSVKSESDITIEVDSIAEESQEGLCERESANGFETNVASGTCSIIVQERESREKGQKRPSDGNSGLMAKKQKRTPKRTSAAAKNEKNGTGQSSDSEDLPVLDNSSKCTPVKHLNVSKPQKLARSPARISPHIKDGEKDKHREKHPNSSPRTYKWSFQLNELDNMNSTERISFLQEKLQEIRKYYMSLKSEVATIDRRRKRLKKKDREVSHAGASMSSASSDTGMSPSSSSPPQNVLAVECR
Procedure: (§1)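 Phage-displayed random hexadecapeptides (Cys-free, flanked by invariant Gly linkers, fused to the M13 P8 major coat protein) were selected over 5 rounds against GST-fused human PRM domains. Individual clones from rounds 4-5 were tested by phage ELISA, and positive clones binding the target but not GST were sequenced. Values are the ELISA signal ratio of target over background (GST); the background signal is given separately.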

[2] = target: T2, BTN1A1 285-479 SPRY (domain begin residue: 285, domain end residue: 479), Q13410
T2 chain: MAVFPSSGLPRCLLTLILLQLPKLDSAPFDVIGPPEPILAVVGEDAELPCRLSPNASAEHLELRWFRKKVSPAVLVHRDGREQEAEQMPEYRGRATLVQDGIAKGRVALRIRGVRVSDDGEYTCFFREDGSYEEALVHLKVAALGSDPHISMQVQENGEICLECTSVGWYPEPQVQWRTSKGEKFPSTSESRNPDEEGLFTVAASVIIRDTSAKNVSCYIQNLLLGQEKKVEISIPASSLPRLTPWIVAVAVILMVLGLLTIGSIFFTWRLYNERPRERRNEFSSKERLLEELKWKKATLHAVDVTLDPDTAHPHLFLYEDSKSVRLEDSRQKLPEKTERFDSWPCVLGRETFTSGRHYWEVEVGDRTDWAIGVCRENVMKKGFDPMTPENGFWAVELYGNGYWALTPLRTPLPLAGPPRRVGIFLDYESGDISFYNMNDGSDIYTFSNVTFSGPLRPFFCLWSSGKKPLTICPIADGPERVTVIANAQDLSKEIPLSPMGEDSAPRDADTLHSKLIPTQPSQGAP
Procedure: as §1

[3] = target: ARPC3 1-178 P21-Arc (domain begin residue: 1, domain end residue: 178), O15145
Procedure: as §1

[4] = target: T3, CAPN2 513-700 EF-hand_8 (domain begin residue: 513, domain end residue: 700), P17655
T3 chain: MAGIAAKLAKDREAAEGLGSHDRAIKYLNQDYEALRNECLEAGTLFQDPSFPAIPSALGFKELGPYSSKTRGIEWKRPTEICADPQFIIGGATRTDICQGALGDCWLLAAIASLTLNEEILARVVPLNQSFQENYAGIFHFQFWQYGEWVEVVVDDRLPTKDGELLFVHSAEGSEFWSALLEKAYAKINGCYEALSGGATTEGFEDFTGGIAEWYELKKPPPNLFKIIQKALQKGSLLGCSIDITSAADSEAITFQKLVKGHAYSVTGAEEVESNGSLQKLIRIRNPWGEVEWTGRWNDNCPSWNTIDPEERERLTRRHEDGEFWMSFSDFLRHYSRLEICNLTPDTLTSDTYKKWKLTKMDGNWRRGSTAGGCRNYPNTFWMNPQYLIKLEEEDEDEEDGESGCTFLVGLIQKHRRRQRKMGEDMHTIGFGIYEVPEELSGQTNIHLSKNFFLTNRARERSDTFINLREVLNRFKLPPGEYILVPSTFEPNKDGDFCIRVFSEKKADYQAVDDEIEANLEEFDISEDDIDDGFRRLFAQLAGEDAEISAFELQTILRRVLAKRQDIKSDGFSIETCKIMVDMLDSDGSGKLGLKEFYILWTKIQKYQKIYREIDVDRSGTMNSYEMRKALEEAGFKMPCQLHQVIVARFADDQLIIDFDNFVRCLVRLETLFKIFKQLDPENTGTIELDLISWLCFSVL
Procedure: as §1

[5] = target: T4, ALDOA 1-364 Glycolytic (domain begin residue: 1, domain end residue: 364), P04075
T4 chain: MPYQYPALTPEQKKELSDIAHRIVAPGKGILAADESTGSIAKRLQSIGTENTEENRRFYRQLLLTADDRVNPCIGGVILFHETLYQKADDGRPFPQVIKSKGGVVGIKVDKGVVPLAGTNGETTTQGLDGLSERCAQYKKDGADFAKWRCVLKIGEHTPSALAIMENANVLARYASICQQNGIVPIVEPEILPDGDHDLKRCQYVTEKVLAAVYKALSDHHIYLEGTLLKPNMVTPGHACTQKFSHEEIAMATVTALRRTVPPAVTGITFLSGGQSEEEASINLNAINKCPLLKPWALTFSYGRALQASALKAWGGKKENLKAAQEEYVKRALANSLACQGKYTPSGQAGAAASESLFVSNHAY
Procedure: as §1

[6] = target: T5, ARFGEF2 639-829 Sec7 (domain begin residue: 639, domain end residue: 829), Q9Y6D5
T5 chain: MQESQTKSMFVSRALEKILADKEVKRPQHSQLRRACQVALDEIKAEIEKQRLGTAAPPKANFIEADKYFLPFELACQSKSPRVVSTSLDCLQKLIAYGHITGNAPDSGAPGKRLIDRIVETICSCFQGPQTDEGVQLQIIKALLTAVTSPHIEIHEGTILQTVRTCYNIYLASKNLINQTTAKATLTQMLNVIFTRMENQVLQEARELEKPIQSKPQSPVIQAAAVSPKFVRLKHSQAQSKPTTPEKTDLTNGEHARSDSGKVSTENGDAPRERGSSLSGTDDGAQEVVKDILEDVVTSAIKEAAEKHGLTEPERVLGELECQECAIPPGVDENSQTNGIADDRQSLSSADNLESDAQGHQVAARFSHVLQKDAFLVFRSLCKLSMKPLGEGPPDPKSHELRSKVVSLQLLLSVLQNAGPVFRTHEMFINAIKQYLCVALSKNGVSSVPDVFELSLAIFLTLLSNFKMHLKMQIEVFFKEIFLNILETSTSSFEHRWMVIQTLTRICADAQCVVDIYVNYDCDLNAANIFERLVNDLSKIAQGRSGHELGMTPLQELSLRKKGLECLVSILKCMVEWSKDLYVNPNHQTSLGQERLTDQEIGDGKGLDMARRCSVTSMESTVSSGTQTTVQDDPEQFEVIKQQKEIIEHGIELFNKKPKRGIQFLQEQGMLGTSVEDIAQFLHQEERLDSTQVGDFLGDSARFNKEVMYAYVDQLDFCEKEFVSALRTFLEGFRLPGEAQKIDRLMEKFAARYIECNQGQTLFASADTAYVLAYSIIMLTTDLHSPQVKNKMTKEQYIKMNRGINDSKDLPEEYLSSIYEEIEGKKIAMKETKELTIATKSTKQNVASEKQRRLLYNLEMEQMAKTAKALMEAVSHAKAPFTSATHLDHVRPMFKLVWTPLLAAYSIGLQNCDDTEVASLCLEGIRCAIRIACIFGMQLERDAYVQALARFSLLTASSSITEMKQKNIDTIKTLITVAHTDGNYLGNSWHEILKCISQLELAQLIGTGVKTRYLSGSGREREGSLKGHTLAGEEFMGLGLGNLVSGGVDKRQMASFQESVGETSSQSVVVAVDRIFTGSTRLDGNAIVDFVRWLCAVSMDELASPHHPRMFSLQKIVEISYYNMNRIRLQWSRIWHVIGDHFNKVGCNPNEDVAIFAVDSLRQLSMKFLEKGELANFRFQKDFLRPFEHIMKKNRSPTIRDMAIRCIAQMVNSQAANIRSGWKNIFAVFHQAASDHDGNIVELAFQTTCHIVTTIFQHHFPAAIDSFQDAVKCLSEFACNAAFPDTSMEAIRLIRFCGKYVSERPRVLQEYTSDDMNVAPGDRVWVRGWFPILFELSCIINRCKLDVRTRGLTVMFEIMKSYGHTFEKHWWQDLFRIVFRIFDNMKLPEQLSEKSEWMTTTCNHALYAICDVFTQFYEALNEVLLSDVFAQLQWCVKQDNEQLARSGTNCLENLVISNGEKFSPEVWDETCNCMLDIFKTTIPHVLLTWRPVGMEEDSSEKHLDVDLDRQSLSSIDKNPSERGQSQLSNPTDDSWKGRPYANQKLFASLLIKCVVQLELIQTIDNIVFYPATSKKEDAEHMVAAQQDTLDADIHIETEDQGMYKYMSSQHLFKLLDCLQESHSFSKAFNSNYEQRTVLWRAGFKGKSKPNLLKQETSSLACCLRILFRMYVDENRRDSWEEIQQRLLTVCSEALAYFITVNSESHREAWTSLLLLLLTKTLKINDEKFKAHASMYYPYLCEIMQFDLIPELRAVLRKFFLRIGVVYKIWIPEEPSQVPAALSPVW
Procedure: as §1

B1: unnamed (peptide)
chain: QQVVDMQQMWQQWIEI
phage ELISA signal ratio [1]: 4.93

B2: unnamed (peptide)
chain: NWDMWMEEQYDPSVML
phage ELISA signal ratio [1]: 9.12

B3: unnamed (peptide)
chain: DWQYTYMPDMIPDWVM
phage ELISA signal ratio [2]: 20.7

B4: unnamed (peptide)
chain: VPEWWWQGWDPHHVVE
phage ELISA signal ratio [3]: 6.99

B5: unnamed (peptide)
chain: ISESQIAQFVMAWMQQ
phage ELISA signal ratio [4]: 22.5

B6: unnamed (peptide)
chain: WVQDTWGEGWSYTVQE
phage ELISA signal ratio [5]: 20.2

B7: unnamed (peptide)
chain: MPDGLPEWWQGRHDWW
phage ELISA signal ratio [6]: 18.2

B8: unnamed (peptide)
chain: WDAFVNDFMHEWSTFK
phage ELISA signal ratio [4]: 26.5

B9: unnamed (peptide)
chain: SWDHWDEKMTSMVVFM
phage ELISA signal ratio [2]: 9.92
